From PubChem
Compounds with a hit are over-represented: about 2.4% of the library has one in this group of screens.
ASK1 inh – ASK1 kinase inhibitors, primary screen, biochemical, AlphaScreen; Mitogen-activated protein kinase kinase kinase 5 (Homo sapiens), Q99683; AlphaScreen MKK6 phosphorylation by ASK1, luminescence; inhibition, % at 7.44 µM; 22,000 compounds, 0.99% hits; AID 1159602, 2016; in the data active = inhibition above about 35%
ULK1 inh – ULK1 kinase inhibitors, primary screen, biochemical, AlphaScreen. Serine/threonine-protein kinase ULK1 (Homo sapiens), O75385. AlphaScreen Atg13 phosphorylation by ULK1, luminescence. inhibition, % at 5.96 µM. 30,000 compounds, 1.9% hits. AID 1259251, 2017; in the data active = inhibition above about 43%
A number is an active result; n = inactive; x = no result shown.

SMILES	ASK1 inh	ULK1 inh
COc1ccc(Cc2nccc3cc(OC)c(OC)cc23)cc1OC	x	69
COc1ccc(CCN2CCC(=O)CC2)cc1OC	x	n
O=C1OC(c2ccc(O)c(S(=O)(=O)O)c2)(c2ccc(O)c(S(=O)(=O)O)c2)c2c(Br)c(Br)c(Br)c(Br)c21	x	64
CN1C(=O)CN=C(c2ccccc2F)c2cc([N+](=O)[O-])ccc21	x	n
O=C(NCCN1CCOCC1)c1ccnc(Cl)c1	n	n
C[N+]1([O-])C2CCC1CC(OC(=O)C(CO)c1ccccc1)C2 (stereo unspecified)	x	n
O=C(NC(Oc1ccc([N+](=O)[O-])cc1)C(Cl)(Cl)Cl)c1ccco1 (stereo unspecified)	x	n
OC(c1ccc(Cl)cc1)(c1ccc(Cl)cc1)C1CC1	x	n
